Laboratory results reported in PubChem BioAssay (Tox21).
Records with an inconclusive call do not appear. The source made the active and inactive calls. The call rests on the fitted dose curve; in most records, active means well fitted cell-killing curve with a large enough effect in the repeat runs; inconclusive means weak or mixed curves, or effect the other way; inactive means flat fitted curve, though single readings scatter.

Assay: cAMP Responsive Elements (CRE) small molecule antagonists, cell-based qHTS assay: qHTS cell viability counter screen (AID 2060913); further: nearly all actives have a fitted effect of over 40% in size
Conditions: CRE-bla HEK293T viability, CellTiter-Glo luminescence, 5 h; series mostly up to 92.4 µM; viability change, negative = cytotoxic: at the top concentration
How it was run: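 Viability of NKH477-stimulated (0.25 uM final) CRE-bla HEK293T cells is measured by CellTiter-Glo luminescence following 3 hrs compound exposure at 37 C.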
On the % scale 0 is the no-effect control and ±100 the full control effect; potency means the concentration at half of the fitted maximal effect.

| SMILES | Potency | viability change, negative = cytotoxic |
| --- | --- | --- |
| O=C(O)Cc1ccccc1Nc1c(Cl)cccc1Cl | inactive |  |
| CC(C)CCCC(C)(C)O |  | -6.23% (inactive) |
| NC(=O)NC1N=C([O][Al])NC1=O (centres undefined) |  | -4.91% [at 42.5 µM] (inactive) |
| CCCCC(CC)COC(=O)c1ccccc1C(=O)O (centres undefined) |  | 3.97% (inactive) |
| CN(C)CCCNCCCN |  | -7.43% (inactive) |
| COc1ccc(C#N)cc1 |  | 15.8% (inactive) |
| C=CCOc1c(Br)cc(C(C)(C)c2cc(Br)c(OCC=C)c(Br)c2)cc1Br |  | -21.5% [at 42.5 µM] (inactive) |
| CN(C)CCCOc1nn(Cc2ccccc2)c2ccccc12 |  | -1.48% [at 42.5 µM] (inactive) |
| C=C1C(CCl)(CCl)C2(Cl)C(Cl)C(Cl)C1(Cl)C2(Cl)Cl (centres undefined) | 60.4 µM (active) |  |
| CN(C)Cc1cc(CN(C)C)c(O)c(CN(C)C)c1 | inactive |  |
| [Cu+] |  | -5.67% (inactive) |
| CCCOC(OCCC)OCCC |  | 1.34% (inactive) |
| O=C(O)C(=O)O | inactive |  |
| CCCCCCCCCCCCCCCC(=O)NCCO |  | -3.42% [at 42.5 µM] (inactive) |
| CN1CCCN=C1/C=C/c1cccs1 |  | 16% [at 42.5 µM] (inactive) |
| Cc1cnccn1 |  | 5.55% (inactive) |
| CN1CCN(C2=Nc3cc(F)ccc3Cc3ccccc32)CC1 |  | 1.38% [at 42.5 µM] (inactive) |
| CCCCCCCCCCOC(=O)c1ccccc1C(=O)OCCCCCCCC |  | 0.25% (inactive) |
| Cc1[nH]cnc1-c1ccc(Cl)cc1 |  | 0.591% [at 42.5 µM] (inactive) |
